For some of these results: Measured potencies and affinities stand elsewhere. The source made the active and inactive calls. Unless noted, no rule for the calls is given here.
Key:
[1] = antimalarial activity against Dd2 strain (AID 2302;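 active = growth inhibition above 50% at the single 2 µM test dose, taken to imply half-maximal potency below 2 µM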;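 also: 0% = DMSO untreated growth and 100% = chloroquine plus artemisinin killed control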); settings: P. falciparum Dd2 in RBCs, LDH growth readout, 72 h; at 2 µM; hits give high values
[2] = human hepatoma cell viability loss – ATP luminescence, cytotoxicity control for P. falciparum antimalarial project, primary screen (AID 2303;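 active = inhibition above 50%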;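 also: 0% = DMSO wells and 100% = digitonin-killed cells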); settings: HepG2 viability, 24-48 h, at 10 µM, hits give high values
[3] = biological target: L-lactate dehydrogenase (Plasmodium falciparum (isolate CDC / Honduras)) (UniProt Q27743); assay: PfLDH activity inhibition – cell lysate, 3D7 strain, counter-screen for P. falciparum growth inhibition project (AID 2304);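 also: 0% = vehicle and 100% = reference inhibitor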; settings: P. falciparum 3D7 crude extract, LDH APAD/NBT absorbance; at 2 µM; hits give high values
Sequence of L-lactate dehydrogenase (Plasmodium falciparum (isolate CDC / Honduras)) (Q27743 whole entry, looked up): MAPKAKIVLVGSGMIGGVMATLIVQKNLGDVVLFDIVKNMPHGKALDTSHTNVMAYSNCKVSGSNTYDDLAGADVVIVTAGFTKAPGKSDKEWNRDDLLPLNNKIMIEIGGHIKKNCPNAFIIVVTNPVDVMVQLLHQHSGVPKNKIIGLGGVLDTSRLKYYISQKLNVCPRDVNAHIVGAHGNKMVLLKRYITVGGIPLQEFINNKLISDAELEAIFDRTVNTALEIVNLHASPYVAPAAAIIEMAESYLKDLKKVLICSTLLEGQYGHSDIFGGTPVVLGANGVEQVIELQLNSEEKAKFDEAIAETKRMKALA

[4] = inhibition of 3D7 malaria parasite growth – strain 3D7 (AID 2306);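 also: 0% = DMSO wells and 100% = chloroquine plus artemisinin control wells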; settings: P. falciparum 3D7 erythrocytic growth, LDH absorbance, 72 h; at 2 µM; hits give high values
[5] = biological target: Calcium-dependent protein kinase 1 (Plasmodium falciparum (isolate 3D7)) (UniProt P62344); assay: PfCDPK1 kinase inhibitors, biochemical, TCAMS library (AID 1159585; cut-off not given, nearly all actives have IC50 up to about 0.98 µM;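 also: inhibitors leave more ATP so luminescence rises with inhibition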); settings: recombinant PfCDPK1, Kinase-Glo ATP depletion luminescence
Sequence of Calcium-dependent protein kinase 1 (Plasmodium falciparum (isolate 3D7)) (P62344 whole entry, looked up): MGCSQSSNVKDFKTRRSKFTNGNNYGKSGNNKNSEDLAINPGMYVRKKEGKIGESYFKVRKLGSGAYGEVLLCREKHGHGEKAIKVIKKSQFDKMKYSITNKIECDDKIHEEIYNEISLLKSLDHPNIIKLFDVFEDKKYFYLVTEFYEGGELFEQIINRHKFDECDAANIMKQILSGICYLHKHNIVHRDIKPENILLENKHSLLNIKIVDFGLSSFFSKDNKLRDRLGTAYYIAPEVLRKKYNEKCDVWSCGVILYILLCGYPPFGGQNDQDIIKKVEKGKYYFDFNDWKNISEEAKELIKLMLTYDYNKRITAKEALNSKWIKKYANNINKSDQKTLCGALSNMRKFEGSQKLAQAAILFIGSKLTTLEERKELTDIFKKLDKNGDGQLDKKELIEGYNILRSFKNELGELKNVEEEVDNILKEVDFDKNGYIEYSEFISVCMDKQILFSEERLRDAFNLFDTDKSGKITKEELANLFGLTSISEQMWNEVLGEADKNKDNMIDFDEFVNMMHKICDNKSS

[6] = biological target: Plasmodium falciparum protein kinase 6 (PK6, PF3D7_1337100) (UniProt Q8IDW1); assay: PfPK6 kinase inhibitors, biochemical, TCAMS library (AID 1159586); settings: recombinant PfPK6, Kinase-Glo ATP depletion luminescence
Sequence of Plasmodium falciparum protein kinase 6 (PK6, PF3D7_1337100) (Q8IDW1 1-305): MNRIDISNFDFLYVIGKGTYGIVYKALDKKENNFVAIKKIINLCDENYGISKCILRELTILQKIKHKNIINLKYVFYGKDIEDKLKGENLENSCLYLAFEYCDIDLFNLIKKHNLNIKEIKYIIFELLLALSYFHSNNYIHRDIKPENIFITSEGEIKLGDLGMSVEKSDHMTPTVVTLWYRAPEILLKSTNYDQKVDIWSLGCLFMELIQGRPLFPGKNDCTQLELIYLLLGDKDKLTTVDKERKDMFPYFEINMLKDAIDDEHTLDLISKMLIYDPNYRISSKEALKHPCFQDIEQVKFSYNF

[7] = biological target: Protein kinase 7 (PK7), Plasmodium falciparum 3D7 (PF3D7_0213400) (UniProt Q7YTF7); assay: inhibition of Plasmodium PK7 catalytic activity – biochemical, TCAMS antimalarial set, Kinase-Glo luminescence (AID 1159587); settings: recombinant PfPK7, Kinase-Glo ATP depletion luminescence
Sequence of Protein kinase 7 (PK7), Plasmodium falciparum 3D7 (PF3D7_0213400) (Q7YTF7 1-343): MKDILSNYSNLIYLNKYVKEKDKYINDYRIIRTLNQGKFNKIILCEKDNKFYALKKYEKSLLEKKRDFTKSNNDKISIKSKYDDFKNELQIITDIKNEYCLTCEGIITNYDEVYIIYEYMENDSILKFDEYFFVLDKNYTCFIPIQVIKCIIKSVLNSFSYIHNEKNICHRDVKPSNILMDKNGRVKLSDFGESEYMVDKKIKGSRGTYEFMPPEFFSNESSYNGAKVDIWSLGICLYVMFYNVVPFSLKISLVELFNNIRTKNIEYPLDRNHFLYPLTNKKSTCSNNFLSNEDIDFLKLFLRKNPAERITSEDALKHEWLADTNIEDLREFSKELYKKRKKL

[8] = biological target: Calcium-dependent protein kinase 4 (Plasmodium falciparum (isolate 3D7)) (UniProt Q8IBS5); assay: PfCDPK4 kinase inhibitors, biochemical, TCAMS library (AID 1159588; cut-off not given, nearly all actives have IC50 up to about 0.91 µM); settings: recombinant PfCDPK4, Kinase-Glo ATP depletion luminescence
Sequence of Calcium-dependent protein kinase 4 (Plasmodium falciparum (isolate 3D7)) (Q8IBS5 whole entry, looked up): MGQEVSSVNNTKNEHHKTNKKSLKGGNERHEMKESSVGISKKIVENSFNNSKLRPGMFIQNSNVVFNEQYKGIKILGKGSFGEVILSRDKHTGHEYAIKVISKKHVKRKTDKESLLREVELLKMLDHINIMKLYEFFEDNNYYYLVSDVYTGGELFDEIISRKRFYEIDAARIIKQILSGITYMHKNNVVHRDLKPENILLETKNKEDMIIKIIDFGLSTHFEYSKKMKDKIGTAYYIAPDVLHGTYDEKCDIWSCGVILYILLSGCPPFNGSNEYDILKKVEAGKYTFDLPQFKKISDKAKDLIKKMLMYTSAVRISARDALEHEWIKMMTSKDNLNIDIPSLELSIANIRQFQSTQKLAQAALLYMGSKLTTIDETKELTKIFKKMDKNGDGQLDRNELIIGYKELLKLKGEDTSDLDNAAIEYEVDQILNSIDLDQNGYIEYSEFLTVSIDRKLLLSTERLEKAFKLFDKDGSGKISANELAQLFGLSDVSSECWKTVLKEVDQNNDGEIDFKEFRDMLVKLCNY

c1ccc(CNCc2cccc(-c3cccc(-c4nc5ccccc5[nH]4)c3)c2)cc1
inactive: growth inhibition [1] 38% | inhibition [2] 12% | inhibition [3] -5% | outcome [5] | outcome [6] | outcome [7] | outcome [8]
active: growth inhibition [4] 102%

O=C(CCc1cnc[nH]1)Nc1ccc(-c2ccc(-c3nc4ccccc4[nH]3)cc2)cc1
inactive: inhibition [2] 46% | inhibition [3] 0% | outcome [5] | outcome [6] | outcome [7] | outcome [8]
active: growth inhibition [1] 70% | growth inhibition [4] 98%

O=C(Nc1cc2cc(-c3ccc(CN4CCCCC4)cc3)ccc2n2cnnc12)NC1CCCC1
inactive: inhibition [3] -4% | outcome [5] | outcome [6] | outcome [7] | outcome [8]
active: growth inhibition [1] 98% | inhibition [2] 78% | growth inhibition [4] 100%

O=C(Nc1cc(F)cc(F)c1)N1CCOC(CCN2CCC(c3ccccc3)CC2)(c2ccc(Cl)c(Cl)c2)C1 (stereo not given)
inactive: inhibition [2] 31% | inhibition [3] 0% | outcome [5] | outcome [6] | outcome [7] | outcome [8]
active: growth inhibition [1] 69% | growth inhibition [4] 91%

O=C(Cc1ccccc1)NC(c1ccccc1)c1ccc2cccnc2c1O (stereo not given)
active: growth inhibition [1] 61% | growth inhibition [4] 89%
inactive: inhibition [2] 49% | inhibition [3] 3% | outcome [5] | outcome [6] | outcome [7] | outcome [8]

Clc1ccc(Cc2nc3ccccc3[nH]2)cc1Cl
active: growth inhibition [4] 98%
inactive: growth inhibition [1] 2% | inhibition [2] 5% | inhibition [3] 0% | outcome [5] | outcome [6] | outcome [7] | outcome [8]

CN(c1ccccc1)S(=O)(=O)c1cccc(NC(=O)c2ccc(-n3ccnc3)c([N+](=O)[O-])c2)c1
inactive: growth inhibition [1] -8% | inhibition [2] 19% | inhibition [3] 2% | outcome [5] | outcome [6] | outcome [7] | outcome [8]
active: growth inhibition [4] 83%

Cc1ccc(Nc2nc(NN=Cc3cccc([N+](=O)[O-])c3)nc(Nc3ccccc3)n2)c(C)c1
inactive: inhibition [2] 9% | inhibition [3] 4% | outcome [5] | outcome [6] | outcome [7] | outcome [8]
active: growth inhibition [1] 97% | growth inhibition [4] 91%

CC(Oc1cc(-n2cnc3ccc(NC(=O)CCN4CCCCC4)cc32)sc1C(N)=O)c1ccccc1Cl (stereo not given)
inactive: inhibition [3] 1% | outcome [5] | outcome [6] | outcome [7] | outcome [8]
active: growth inhibition [1] 98% | inhibition [2] 95% | growth inhibition [4] 99%

CNC(=O)NC1CCN(Cc2c(-c3cccs3)nc3ccccc3c2C(=O)N[C@@H](C)C2CCCCC2)CC1
active: growth inhibition [1] 97% | growth inhibition [4] 99%
inactive: inhibition [2] 5% | inhibition [3] 1% | outcome [5] | outcome [6] | outcome [7] | outcome [8]

O=C(/C=C/c1ccc(Cl)c(Cl)c1)NCC(CCCN1CCC(c2c[nH]c3ccccc23)CC1)c1ccccc1 (stereo not given)
inactive: growth inhibition [1] 46% | inhibition [3] 3% | outcome [5] | outcome [6] | outcome [7] | outcome [8]
active: inhibition [2] 98% | growth inhibition [4] 100%

CC(C)(C)c1ccc(CN2CCC(NC(=O)c3ccc(-c4ccccc4F)s3)CC2)cc1
inactive: growth inhibition [1] 37% | inhibition [2] 36% | inhibition [3] 0% | outcome [5] | outcome [6] | outcome [7] | outcome [8]
active: growth inhibition [4] 85%

N#Cc1cccc(-c2cccc(C(=O)NC3CCC(CCN4CCc5ccc(C#N)cc5CC4)CC3)c2)c1 (stereo not given)
inactive: inhibition [2] 31% | inhibition [3] -6% | outcome [5] | outcome [6] | outcome [7] | outcome [8]
active: growth inhibition [1] 57% | growth inhibition [4] 99%

NCC(=O)Nc1cccc(Nc2nccc(-c3c(-c4cccc(NC(=O)c5ccccc5)c4)nn4ccccc34)n2)c1
active: growth inhibition [1] 87% | growth inhibition [4] 96%
inactive: inhibition [2] 45% | inhibition [3] 0% | outcome [5] | outcome [6] | outcome [7] | outcome [8]

COc1ccc2nccc(N3CCC(NCCNS(=O)(=O)c4ccc5c(c4)NC(=O)CS5)C3)c2n1 (stereo not given)
inactive: growth inhibition [1] 18% | inhibition [2] 12% | inhibition [3] 2% | outcome [5] | outcome [6] | outcome [7] | outcome [8]
active: growth inhibition [4] 97%

O=C(/C=C/c1ccc(Cl)c(Cl)c1)NCCCCCN1CCCC(CNS(=O)(=O)c2ccc(F)cc2)C1 (stereo not given)
active: inhibition [2] 56% | growth inhibition [4] 91%
inactive: growth inhibition [1] 7% | inhibition [3] 1% | outcome [5] | outcome [6] | outcome [7] | outcome [8]

COCCNC(=O)C(CNC(=O)c1ccc2c(c1)OCO2)NC(=O)c1ccc(-c2ccccc2)cc1 (stereo not given)
inactive: growth inhibition [1] 3% | inhibition [2] 14% | inhibition [3] 1% | outcome [5] | outcome [6] | outcome [7] | outcome [8]
active: growth inhibition [4] 90%

COc1cc2c(cc1OC)C(C(=O)Nc1ccc(C(F)(F)F)cc1)C(c1cccs1)N(C)C2=O (stereo not given)
active: growth inhibition [1] 86% | growth inhibition [4] 99%
inactive: inhibition [2] 31% | inhibition [3] 2% | outcome [5] | outcome [6] | outcome [7] | outcome [8]

O=C(Cc1cccc(Cl)c1)Nc1cccc(-c2c[nH]c3nc(Nc4ccccc4)ncc23)c1
inactive: inhibition [2] 5% | inhibition [3] -2% | outcome [5] | outcome [6] | outcome [7] | outcome [8]
active: growth inhibition [1] 70% | growth inhibition [4] 99%

Cn1cncc1CNCc1ccc(-c2cccc(-c3nc4ccccc4[nH]3)c2)cc1
active: growth inhibition [1] 92% | growth inhibition [4] 101%
inactive: inhibition [2] 19% | inhibition [3] -1% | outcome [5] | outcome [6] | outcome [7] | outcome [8]

— PubChem BioAssay
